From PubChem BioAssay AID1986 (Sanford-Burnham Center for Chemical Genomics, 2009) come the findings set out here.

SMILES strings stand for the structures. Out of some 290,000 compounds screened, about 890 (0.31%) were called active. Rule as the data show it: active = inhibition mostly above about 52% (no sharp cut-off); inactive = mostly below about 76%. Many of the other results were omitted from the sample, so actives are more common in it than they were.

The experiment in a line: cell-free HIV fusion peptide-binding blockers – biochemical, uHTS, fluorescence dequenching, primary screen (AID 1986). Conditions: 30 min, stronger effect = higher value.
Setting [1] is: measured here: repeat confirmation average inhibition, at 18.6 µM.

Take `Cc1c(C(=O)Nc2cccnc2Cl)oc2ccccc12`: the inhibition (at 20 µM) is -1% (inactive).

For the compound `COc1ccc(Br)cc1C(=O)Nc1ccc(N2CCCC2)cc1`, the inhibition (at 20 µM) was -1.9% (inactive).

Regarding `COc1ccc(/C=N/Nc2nc3ccccc3s2)cc1O`, the inhibition (at 20 µM) is -3.2% (inactive).

For `COc1ccc(NS(=O)(=O)c2cccc(NC(=O)NC3CCCCC3)c2)cc1`, the inhibition (at 20 µM) was 2% (inactive).

Turning to `CCS(=O)(=O)C1=NN2C(=N)/C(=C\c3ccc(OC(=O)c4ccco4)cc3)C(=O)N=C2S1`, the inhibition (at 20 µM) is 39.2% (inactive).

With `NC(=O)c1ccccc1NCC(=O)c1ccc(Cl)cc1`, the inhibition (at 20 µM) is 1.4% (inactive).

As for `CC1CCCN(S(=O)(=O)c2ccc([N+](=O)[O-])cc2)C1` (stereo not drawn), the inhibition (at 20 µM) is 1.5% (inactive).

Regarding `CN(/C=C/C(=C/C=[N+](C)c1ccccc1)OCCCS(=O)(=O)[O-])c1ccccc1`, the inhibition (at 20 µM) is 71.6% (active).

Regarding `COc1ccc(-c2nc(N3CCCCCC3)sc2C(=O)c2ccccc2)cc1`, the inhibition (at 20 µM) is 0.2% (inactive).

Take `O=C(O)C(c1ccccc1)N1C(=O)/C(=C\c2ccc(-c3ccc(Br)cc3)o2)SC1=S` (stereo not drawn): the inhibition (at 20 µM) is 143% (inactive).

Consider `CC[C@@H](C(=O)[C@@H](C)[C@@H](O)[C@H](C)CCc1ccc(C)c(O)c1C(=O)O)[C@H]1O[C@](CC)([C@H]2CC[C@](O)(CC)[C@H](C)O2)C[C@@H]1C`, for which, where the note is “at 20 µM”, the inhibition is 56.3% (active).

Consider `Cc1nn(-c2ccc3ccccc3c2)c(=O)c2ccccc12`, for which the inhibition (at 20 µM) was 0% (inactive).

With `Cc1sccc1C1C(C#N)=C(N)SC(N)=C1C#N`, the inhibition (at 20 µM) is 32.9% (inactive).

Consider `CC(C)(C)c1ccc(NC(=S)NCCc2ccccn2)cc1`, for which the inhibition (at 20 µM) is -0.5% (inactive).

`Cc1ccc(/C=C2\SC(=S)N(C(Cc3ccccc3)C(=O)O)C2=O)cc1` (stereo not drawn): where the note is “at 20 µM”, the inhibition is 53.9% (active).

With `N/C(=N\NC(=O)c1ccccc1Cl)c1cc2ccccc2oc1=O`, the inhibition (at 20 µM) was 0.3% (inactive).

For `O=C1/C(=C\c2ccco2)SC(=S)N1C1CCS(=O)(=O)C1` (stereo not drawn), the inhibition (at 20 µM) was 40.7% (inactive).

Regarding `Cc1ccc(C)c(N2CCN(C(=O)CCCn3c(=S)[nH]c4cc5c(cc4c3=O)OCO5)CC2)c1`, the inhibition (at 20 µM) is -4.3% (inactive).

As to `Cn1cc(/C=N/NC(=O)c2cc3cc(Br)ccc3o2)c2ccccc21`, the inhibition (at 20 µM) was 4.4% (inactive).

Consider `O=Cc1c(Sc2ccccc2)nc2ccccn2c1=O`, for which the inhibition (at 20 µM) is 2.6% (inactive).

On to `CCOc1ccccc1C(=O)NC1CCN(Cc2ccccc2)CC1`, for which, for the setting “at 20 µM”, the inhibition is -0.3% (inactive).

In the case of `CCS(=O)(=O)C1=NN2C(=N)/C(=C\c3ccc(OC(=O)c4ccco4)c(Br)c3)C(=O)N=C2S1`, the inhibition (at 20 µM) was 52.4% (active).

With `N#Cc1cccn1-c1nccs1`, where the note is “at 20 µM”, the inhibition was -0.8% (inactive).

With `Cc1cccn2c(=O)c(C=Nc3ccccc3)c(NCCO)nc12`, for the setting “at 20 µM”, the inhibition is 0.3% (inactive).

Take `COc1cc(C2CC(=O)Nc3c2c(=O)nc2c(C)cccn32)cc(OC)c1OC` (stereo not drawn): the inhibition (at 20 µM) is 0% (inactive).

For `O=C(NC(=S)NC1CCSC1=O)c1ccc([N+](=O)[O-])cc1` (stereo not drawn), the inhibition (at 20 µM) is -1.4% (inactive).

Regarding `Cc1cccc(CN2CCN(c3nc4nonc4nc3NC3CC3)CC2)c1`, the inhibition (at 20 µM) was 6.4% (inactive).

`Oc1c(/C=N/c2ccccn2)sc2ccccc12`: for the setting “at 20 µM”, the inhibition was 6.4% (inactive).

Regarding `COc1cccc(-n2c(C)cc(/C=C3/C(=N)N4C(=NC3=O)SN=C4S(C)(=O)=O)c2C)c1`, the inhibition (at 20 µM) was 148% (inactive).

As for `O=C(O)c1ccc(Cl)cc1Nc1nc2cc(Cl)ccc2o1`, the inhibition (at 20 µM) was 67.6% (active).

Take `COc1cc(CNCCc2ccc(S(N)(=O)=O)cc2)ccc1OCC(=O)NC(C)(C)C`: the inhibition (at 20 µM) is -0.7% (inactive).

As for `CCN(CC)Cc1c(O)ccc2c(-c3ccccc3)cc(=O)oc12`, the inhibition (at 20 µM) is -2.2% (inactive).

Take `COc1ccc(/C=c2\sc3nc(-c4ccccc4)c(-c4ccccc4)n3c2=O)cc1OC`: where the note is “at 20 µM”, the inhibition was -0.1% (inactive).

As to `CC(=O)Nc1sc(/C(C#N)=C\c2cccc(Cl)c2)nc1-c1ccc(C)cc1`, the inhibition was 61.1% (active) (at 20 µM) and 75.8% under setting [1].

Take `COc1ccc(C(=O)C2CCCN(C(=O)c3csc(C(C)=O)c3)C2)c(C)c1` (stereo not drawn): the inhibition (at 20 µM) was 1.4% (inactive).

`CN1C(=O)/C(=C\c2ccc(N(C)C)cc2)OC1=S`: the inhibition by setting is: (at 20 µM) 78.5% (active); under setting [1], 83.9%.

In the case of `Cc1ccc(CNc2ccc3c(c2)OCO3)cc1`, the inhibition (at 20 µM) was 112% (active).

`O=C(N/N=C/c1ccc([N+](=O)[O-])o1)c1cn(-c2ccccc2)nc1-c1ccc(Cl)cc1`: the inhibition (at 20 µM) was 64% (active).

With `Clc1ncc(Cn2cccn2)s1`, the inhibition (at 20 µM) was -0.3% (inactive).

For `O=C(CN(c1ccc(F)cc1)S(=O)(=O)c1ccc2c(c1)OCCO2)NCC1CCCO1` (stereo not drawn), the inhibition (at 20 µM) was 1.4% (inactive).

With `N#C/C(=C/c1ccc(N2CCCCC2)o1)C(=O)NCCc1c[nH]c2ccccc12`, the inhibition (at 20 µM) was 11.8% (inactive).

Consider `Cc1ccc(C)c(S(=O)(=O)Nc2ccc(C(=O)NCCCN3CCCC3=O)cc2)c1`, for which the inhibition (at 20 µM) is 0.7% (inactive).

For the compound `N=C1S/C(=C\c2ccc(-c3cccc(Cl)c3)o2)C(=O)N1c1nccs1`, the inhibition by setting is: (at 20 µM) 68.1% (inactive); under setting [1], 15.5%.

Regarding `COc1cccc(CC(=O)NC2CCCN(Cc3ccc(Cl)cc3)C2)c1` (stereo not drawn), the inhibition (at 20 µM) is -1% (inactive).

For the compound `O=C(Nc1ccc([N+](=O)[O-])cn1)C1CC2CCC1C2` (stereo not drawn), under “at 20 µM”, the inhibition was 1.2% (inactive).
